Test results as given in PubChem BioAssay AID686940 (The Scripps Research Institute Molecular Screening Center, 2013).
The whole screen tested about 370,000 compounds, of which about 2,600 (0.7%) were called active. This is one part of a sample in which actives are shown more often than they occur. A number with no mark means an inactive call.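 Rule for the calls: active = inhibition above a per-plate cutoff, mean inhibition of test wells between control levels plus 3 SD (cut at about 38% in these data); inactive = the rest.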

biological target: COUP transcription factor 2 (Homo sapiens) (UniProt P24468); experiment: NR2F2 transcriptional activity inhibitors, primary screen, cell-based, luciferase reporter, HEK293T, luminescence (AID 686940); details: HEK293T NGFI-A luciferase reporter, at 8.6 µM, hits give high values;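 note: cells cotransfected with COUP-TFII expression vector driving the NGFI-A reporter; 0% = median of COUP-TF2 test wells and 100% = reporter-only cells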
Sequence (P24468 whole entry, looked up): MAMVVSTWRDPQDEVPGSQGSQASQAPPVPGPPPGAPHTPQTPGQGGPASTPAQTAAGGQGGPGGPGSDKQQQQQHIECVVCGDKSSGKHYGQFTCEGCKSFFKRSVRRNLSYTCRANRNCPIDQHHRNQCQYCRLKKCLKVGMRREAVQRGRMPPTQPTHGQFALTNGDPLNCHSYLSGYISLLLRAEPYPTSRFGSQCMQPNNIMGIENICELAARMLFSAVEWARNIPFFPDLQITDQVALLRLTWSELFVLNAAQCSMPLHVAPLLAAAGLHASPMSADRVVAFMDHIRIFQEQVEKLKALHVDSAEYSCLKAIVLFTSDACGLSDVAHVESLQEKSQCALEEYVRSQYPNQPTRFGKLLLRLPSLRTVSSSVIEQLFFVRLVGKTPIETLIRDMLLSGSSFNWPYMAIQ

With `CCOC(=O)C1=C(CC)Nc2ccccc2N=C1N` as the compound, how does the inhibition read?
Its inhibition is -4.65%.

Which inhibition does the source give for `OC[C@@H]1CN(C2CCCC2)C[C@H](n2cnc3c(NC4CCC4)ncnc32)O1` here?
Its inhibition is -25.3%.

`COc1ccc(-c2nnc(SCC(=O)c3ccc4c(c3)OCCO4)o2)cc1` was tested. Which inhibition did it give?
The inhibition was 17.8%.

How did the inhibition turn out when `COC(=O)[C@H](C(C)C)N1CCc2nnn(Cc3ccc(C)cc3)c2-c2ccccc2S1(=O)=O` was run?
The inhibition was 7%.

With `NS(=O)(=O)c1ccc(CCNc2nc(C(F)(F)F)nc3ccccc23)cc1` as the compound, how does the inhibition read?
Its inhibition is 46.6% (active).

Which inhibition does the source give for `CCC[C@H]1C(=O)CC[C@@]23CCCN2C(=O)CCC[C@@H]13` here?
The inhibition was -13.2%.

How did the inhibition turn out when `COC(=O)C[C@@H]1CC[C@H]2[C@@H](COc3ccc(NS(=O)(=O)CC(F)(F)F)cc3C(=O)N2C)O1` was run?
Its inhibition is -17.9%.

With `Cc1c(CCC(=O)N[C@@H](CC(C)C)C(=O)O)c(=O)oc2c(C)c3oc4c(c3cc12)CCCC4` as the compound, how does the inhibition read?
Its inhibition is 6.96%.

Which inhibition does the source give for `CN(c1cccc(NC(=O)c2ccc(CN3CCc4ccccc4C3)cc2)c1)S(C)(=O)=O` here?
Its inhibition is 61.4% (active).

With `COc1cc(F)ccc1-c1cc(C(=O)NCC2CCCCC2)[nH]n1` as the compound, how does the inhibition read?
The inhibition was -27.9%.

How did the inhibition turn out when `CCOC(=O)[C@]12CCCC=C1N(CCCOC)C(=O)[C@@H]2CC(=O)N1CCOCC1` was run?
Its inhibition is 13%.

Which inhibition does the source give for `C=CCN(C)CC#Cc1ccccc1` here?
The inhibition was 17.2%.

How did the inhibition turn out when `COc1ccc([C@H]2OC(=O)C[C@H]2C(=O)N2CCN(c3ccccc3F)CC2)cc1OC` was run?
The inhibition was -8.84%.

`O=C(OC12CCCN(C1)/C(=C/c1cccnc1)C2)C1CCCC1` (stereo unspecified) was tested. Which inhibition did it give?
The inhibition was 0.25%.

For `Cc1ccc(N2CC(C(=O)Nc3ccc(S(=O)(=O)N4CCCC4)cc3)CC2=O)cc1C` (stereo unspecified), which inhibition is on record?
Its inhibition is -1.2%.

How did the inhibition turn out when `Cc1nc(-c2ccc(Cl)cc2)sc1C1(C)CC(c2ccccc2F)=NO1` (stereo unspecified) was run?
The inhibition was -23.8%.

With `O=C(CSc1nc2ccccc2s1)N=Nc1c(O)[nH]c2ccccc12` as the compound, how does the inhibition read?
Its inhibition is 8.58%.

For `Cc1ccc(-c2nc(CS(=O)CC(=O)NC3CCCC3)c(C)o2)cc1` (stereo unspecified), which inhibition is on record?
Its inhibition is 12.9%.

Which inhibition does the source give for `COC(=O)[C@@]12CCCCC3=C1N(CCC3)C(=O)[C@H]2CC(=O)NCc1cccc2ccccc12` here?
The inhibition was -8.73%.

How did the inhibition turn out when `CCn1ccnc1CN(C)C(=O)c1cc(COc2ccc(Cl)cc2OC)on1` was run?
Its inhibition is -30.8%.

For `Cc1cc(C(=O)CSc2nc(N)cc(=O)[nH]2)c(C)n1-c1cccc(F)c1`, which inhibition is on record?
Its inhibition is 27.2%.

Which inhibition does the source give for `COC(=O)[C@]12C[C@H](CC(=O)NCC34CC5CC(CC(C5)C3)C4)C(=O)N(Cc3ccc(Cl)cc3Cl)C1=C[C@H](COCc1ccccc1)O[C@@H]2C` here?
Its inhibition is -8.65%.

For `N#Cc1ccccc1OC[C@@H](O)CN1CCC(C(O)(c2ccccc2)c2ccccc2)CC1`, which inhibition is on record?
Its inhibition is -5.47%.

For `CN(CCc1ccccc1)C(=O)Cn1nc(-c2ccccc2)ccc1=O`, which inhibition is on record?
Its inhibition is 2.95%.

Which inhibition does the source give for `Cc1ccccc1OCC(=O)Nc1ccc(N2CCN(C(=O)C(C)C)CC2)c(Cl)c1` here?
Its inhibition is 40.9% (active).

With `Cc1ccccc1CN1CCCCC(NC(=O)Nc2ccccc2F)C1=O` (stereo unspecified) as the compound, how does the inhibition read?
Its inhibition is 17.2%.

For `COc1ccc(Cn2c(=O)sc3ccccc32)cc1OC`, which inhibition is on record?
Its inhibition is 48.4% (active).

With `Cc1ccc(S(=O)(=O)NCc2nc3ccccc3c(=O)n2N)cc1` as the compound, how does the inhibition read?
Its inhibition is 0.39%.

With `O=C(NCc1ccncc1)C(=O)NCc1ccco1` as the compound, how does the inhibition read?
Its inhibition is 2.85%.

`CN(C(N)=NC(=O)/C=C/c1ccccc1)C(C#Cc1ccccc1)Cc1ccccc1` (stereo unspecified) was tested. Which inhibition did it give?
Its inhibition is 4.75%.

How did the inhibition turn out when `O=C(NCC1CCCO1)c1ccc(S(=O)(=O)Nc2ccc(F)cc2)cc1` (stereo unspecified) was run?
The inhibition was -7.6%.

For `COCc1ccc(C(=O)NC2CC(C)(C)Cc3c2cnn3-c2ccc(C)cc2)o1` (stereo unspecified), which inhibition is on record?
The inhibition was -7.12%.

How did the inhibition turn out when `O=C(Nc1ccc(Cl)c(Cl)c1)N1CC=C(c2ccccc2)CC1` was run?
The inhibition was -16.9%.

How did the inhibition turn out when `COc1cc(C(=O)NCc2nnc(SCC(=O)c3ccc(Cl)cc3)o2)cc(OC)c1OC` was run?
Its inhibition is 7.38%.

How did the inhibition turn out when `COC(=O)C1CN(CC(C)C)CCS(=O)(=O)N1Cc1ccc(C)cc1` (stereo unspecified) was run?
The inhibition was 0.94%.

How did the inhibition turn out when `CCC(NC(=O)C1C2C=CC3(CN(Cc4ccccc4)C(=O)C13)O2)c1ccccc1` (stereo unspecified) was run?
The inhibition was 8.47%.

How did the inhibition turn out when `COc1ccc(C(=O)Nc2ccccc2C(=O)N/N=C/c2ccc(O)c(OC)c2)cc1` was run?
The inhibition was 77.1% (active).

`CCN(CC)S(=O)(=O)c1ccc(N(C)Cc2ccc(C(F)(F)F)cc2)nc1` was tested. Which inhibition did it give?
The inhibition was 41.6% (active).

How did the inhibition turn out when `Cc1c[nH]c2cccc(-c3ccc(Cl)cc3)c12` was run?
Its inhibition is 1.03%.

With `O=C(NCCc1c[nH]c2ccccc12)OCc1cn(-c2c(F)cccc2F)nn1` as the compound, how does the inhibition read?
Its inhibition is -1.45%.

How did the inhibition turn out when `C[C@@H]1ON(C)[C@H]2C[C@H]3c4[nH]c5cccc(-c6ccc7c(c6)OCO7)c5c4CCN3C[C@@H]12` was run?
The inhibition was -15.3%.
